Assay results as given in PubChem BioAssay (NCI).
This is part of a sample that, as a whole, favours compounds with a hit. Of some 79,000 tested, about 15% had one in any assay. A number with no mark means an inactive call. Active and inactive are the calls of the source. Rule as the data show it: active = growth inhibition above about 70%; inactive = the rest.

Columns and labels:
[1] = NCI Yeast Anticancer Drug Screen. Data for the rad50 strain (AID 155);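 also: 0% = growth of vehicle-only cultures of the same strain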; settings: S. cerevisiae rad50 strain growth inhibition; at 50.0 µM; stronger effect = higher value
Outline: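 Genetically altered yeast (DNA repair pathway); compound treatment; growth inhibition vs vehicle ctrl.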

[2] = NCI Yeast Anticancer Drug Screen. Data for the mec2-1 strain (AID 157); settings: S. cerevisiae mec2-1 strain, at 50.0 µM, stronger effect = higher value
Outline: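 Growth inhibition is read against vehicle-treated controls after compound exposure of the mec2-1 yeast strain, which is defective in DNA damage repair or cell cycle control.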

[3] = NCI Yeast Anticancer Drug Screen. Data for the sgs1 mgt1 strain (AID 161);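 also: 0% = growth of cultures given vehicle only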; settings: S. cerevisiae sgs1 mgt1 strain, at 50.0 µM, stronger effect = higher value
Outline: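 Yeast cells carrying a defined DNA-repair defect were exposed to test compounds. Growth inhibition was measured relative to vehicle-treated controls.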

[4] = NCI Yeast Anticancer Drug Screen. Data for the cln2 rad14 strain (AID 165);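 also: 0% = growth equal to vehicle treated cultures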; settings: S. cerevisiae cln2 rad14 strain, at 50.0 µM, stronger effect = higher value
Outline: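 Growth inhibition, relative to vehicle-treated controls, is the read-out. The test organism is a yeast strain with defined genetic alterations, cln2 rad14.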

[5] = NCI Yeast Anticancer Drug Screen. Data for the bub3 strain (AID 167); settings: S. cerevisiae bub3 mutant strain, at 50.0 µM, stronger effect = higher value
Outline: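 Yeast carrying a defined mutation is treated with each compound, and growth is compared with that of vehicle-exposed cells to give inhibition.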

[6] = NCI Yeast Anticancer Drug Screen. Data for the mlh1 rad18 strain (AID 175); settings: S. cerevisiae mlh1 rad18 strain growth inhibition; at 50.0 µM; stronger effect = higher value
Outline: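 Cells of a genetically altered yeast strain, deficient in DNA damage repair, were treated with compound. Their growth was then compared with that of vehicle-treated cultures to give inhibition.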

Row | SMILES | growth inhibition [1] | growth inhibition [2] [%] | growth inhibition [3] [%] | growth inhibition [4] [%] | growth inhibition [5] [%] | growth inhibition [6] [%]
1 | CCCCNCCCNCCCC | 4.95% | -3.4 | 0.65 | -0.7 | 25.5 | 2.6
2 | [Cl][Pt+2][Cl].[NH-]c1ccccc1F.[NH-]c1ccccc1F | 11.2% | 32.9 | -14.8 | 15.8 | -26.9 | 34.4
3 | NC(N)=NC(N)=Nc1ccc(-c2ccc(N=C(N)N=C(N)N)cc2)cc1 | 0.85% | -0.3 | -0.7 | 6.15 | 7.9 | 13.6
4 | COC(=O)/C(=C\C(=O)c1ccc(Br)cc1)NN=C(c1ccccc1)c1ccccc1 | -20.3% | -1.55 | -3.3 | 4.25 | -20.1 | -20.4
5 | COC12NC(=O)NC(=O)C1(c1ccccc1)CC(C)O2 (stereo unspecified) | -2.7% | -2.15 | 6.8 | -7.7 | -24.1 | -6.6
6 | COC(=O)C1=CO[C@@H](C)[C@@H]2CN3CCc4c([nH]c5ccc(OC)cc45)[C@@H]3C[C@H]12 | 8.9% | -19.9 | -24.9 | -18.6 | -2.9 | -16.4
7 | CC1=CCC(C(C)(C)OCCCO)CC1 (stereo unspecified) | 15.8% | 14 | -17.6 | 10.7 | 4.4 | 22
8 | CCN(CC)CCNC(=O)c1cn2c(ccc3sc4ccccc4c(=O)c32)n1 | 70.8% (active) | 57.5 | 48.7 | 38.3 | 26.3 | 28.8
9 | CC(=O)/C(=C/n1ccc(=O)[nH]c1=S)C(=O)Nc1ccccc1 | -23.1% | -20.5 | -18.6 | 11.2 | -12.7 | -22.1
10 | CC(C)(C)/C(=N\O)c1ccccc1 | -8.8% | -13.6 | -23.3 | -8.05 | -17.4 | -23.3
11 | O=c1cc(-c2ccccc2)nc(Sc2ccc([N+](=O)[O-])cc2[N+](=O)[O-])[nH]1 | 1.1% | 0.2 | -11.4 | 2.7 | 2.65 | 8.25
12 | COc1ccccc1/C=N\NC(=O)c1ccccc1O | 13.2% | 11.6 | 11.8 | 21.5 | 41 | 11.3
13 | CCCCC(CC)C1OCCS1 (stereo unspecified) | 5.95% | -24.4 | -4.3 | 1.9 | -17 | -10
14 | CCOc1ccc(NC(=O)/C=C/c2ccco2)cc1 | -12% | -8.75 | 13.9 | 22 | 5.3 | 3
15 | COC(=N)c1nnn(-c2ccccc2)n1 | -8.6% | -8 | -5.05 | -16.1 | 2.05 | -17.9
16 | CCN(CC)c1ccc2cc(C(=O)Nc3cccc4ccccc34)c(=N)oc2c1 | 14.4% | 3.05 | -10.2 | -5.45 | -25.9 | -53.6
17 | CC(=O)Nc1cc(Cl)cc2c1[nH]c(=O)c1ccccc12 | 9.75% | 5.35 | -2 | -7 | 9.25 | 1.05
18 | COc1ccc(C(=O)COC(C)(C)C)cc1 | -8.55% | -28.2 | -20 | -2.7 | -16.9 | -22.1
19 | O=c1oc2ccc(Cl)cc2c(OCCO)c1Cl | -5.2% | 4.55 | -4.45 | -0.5 | -5.95 | -1.15
20 | CC(C)CCC(=O)OC/C(=N\Nc1ccc([N+](=O)[O-])cc1[N+](=O)[O-])c1ccc(-c2ccccc2)cc1 | -17.7% | 12.5 | -15.8 | -35.6 | 1.9 | 14.8
21 | COC1=NN2C(OC)(c3ccccc3)c3c(-c4ccccc4)sc(-c4ccccc4)c3C2(c2ccccc2)S1 (stereo unspecified) | 29.4% | 2.1 | 5.15 | 37.6 | 1.9 | 5.5

Row | SMILES | growth inhibition [1] | growth inhibition [2] [%] | growth inhibition [3] [%] | growth inhibition [4] [%] | growth inhibition [5] [%] | growth inhibition [6] [%]
22 | Cc1cccc(C(=O)NN)c1O | -1.7% | -14.7 | -6.25 | 5.7 | 23.9 | 22.2
23 | Cc1nc(N)c(N2CCN(S(=O)(=O)N(Cc3ccccc3)Cc3ccccc3)CC2)c(=O)[nH]1 | -10.9% | 2.3 | 2.95 | -11.9 | 14.9 | 3.95
24 | O=c1[nH]cc(SSc2c[nH]c(=O)[nH]c2=O)c(=O)[nH]1 | 13.4% | 15.7 | 4.2 | -25.3 | 29.9 | 12.9
25 | Cc1cc2oc(=O)[nH]c(=S)c2c(C)c1C | -47.7% | -19.2 | -35.2 | 2.45 | -59.5 | -36.6
26 | CC(C)(Oc1ccc(/C=C/C(=O)c2ccc(Cl)cc2)cc1)C(=O)Nc1c(Cl)cccc1Cl | 0.85% | -2.05 | 2.6 | 12.1 | 12.8 | 19
27 | CCSc1nc2ccc(CN3C(=O)c4ccccc4C3=O)cc2s1 | 1.3% | -3.5 | -4.6 | 1.5 | 15.8 | -2.3
28 | CCOC(=O)C(O)C(O)C(O)C(O)C(=O)OCC (stereo unspecified) | 5.6% | -8.15 | 1.9 | -2.35 | -7.7 | -8.75
29 | CC(=O)CC(=O)Nc1cc(C(F)(F)F)ccc1Cl | 15.4% | -25.6 | -19.1 | -0.3 | -6.25 | 3.05
30 | O=C1c2ccccc2C(=O)N1CCOCCOCCN1C(=O)c2ccccc2C1=O | -8.15% | -6 | -17 | -20.7 | -2.7 | 20.4
31 | CCOCCOCCOc1c(Cl)cc(Cl)cc1Cl | -6.65% | 1.9 | -7.35 | -46 | 30.2 | -21.6
32 | NC(N)=NC(N)=Nc1c(F)c(F)c(F)c(F)c1F | -17.4% | -33.1 | -11.8 | -14.5 | -3.6 | -20.6
33 | CC(O)(C(=O)O)C(NC(=O)c1ccccc1)C(=O)O (stereo unspecified) | 12.2% | 6.2 | -2.5 | 6.3 | 11.1 | 2.45
34 | Oc1ccc(-c2ccc(Br)cc2)cc1 | -25.1% | -6 | -14.4 | -2 | -31.8 | -14.8
35 | Nc1ccc2c(c1)NCC2 | -27.6% | -45.7 | -17.1 | 12.1 | -14.9 | -16.6
36 | CCC(=O)OCc1ccc(Cl)cc1 | 23.9% | 11.4 | 7.9 | 8.6 | 12.4 | 4.9
37 | CC1CC(=O)Oc2ccccc21 (stereo unspecified) | 35.5% | 5.7 | 3.8 | -3.35 | 5.95 | 1.5
38 | O=C(Nc1cccc(Cl)c1Cl)c1cc(/C=C/c2ccc([N+](=O)[O-])cc2)on1 | -21.2% | 1.15 | -12.8 | 9.1 | -8.25 | -3.85
39 | O=C1c2cccc3cc([N+](=O)[O-])cc(c23)C(=O)N1Cc1cccnc1 | 42.5% | 15.6 | 38.6 | 19 | 10.5 | 10.8
40 | CCOC(=O)Nc1cc(Nc2ccc(Cl)cc2)c2nc(-c3ccc(Cl)cc3)c(-c3ccc(Cl)cc3)nc2n1 | 44.7% | -0.9 | 36.1 | 20.9 | -0.75 | 8.8
41 | O=c1[nH]c(=O)n(C2CC(O)C(CO)O2)cc1NN=NCCCc1ccccc1 (stereo unspecified) | -21.8% | -12.4 | -8.5 | 10.8 | -11.3 | -32.5
